From PubChem BioAssay AID2315 (National Center for Advancing Translational Sciences (NCATS), 2010)
In all, about 290,000 compounds went through this assay and about 27,000 (9.3%) were called active. Many of the other results were omitted from the sample, so actives are more common in it than they were. Unmarked numbers belong to inactive results. Cut-off read from the data, not from the text of the source: active = inhibition mostly above about 28% (no sharp cut-off); inactive = mostly below about 43%.

Experiment: A qHTS for Small Molecule Inhibitors of Shiga Toxin; note: 0% is about no effect
Conditions: Vero cells, Shiga toxin protein synthesis inhibition reporter; at 38.7 µM, stronger effect = higher value

SMILES | inhibition
Cc1nc(SCC(=O)Nc2cc(C)on2)c2c3c(sc2n1)CCCC3 | 21.2% (active)
COC(=O)c1cc(S(=O)(=O)N2CCN(c3cc(C)ccc3C)CC2)c[nH]1 | -9.79%
CCn1c(/C=N/NC(=O)c2ccc(OC)cc2)nc2ccccc21 | 15%
O=C(Nc1ccc(F)cc1)c1cccnc1N1CCOCC1 | 28.6%
NS(=O)(=O)c1ccc2nc(NC(=O)C3=COCCO3)sc2c1 | 31.7% (active)
CCOc1cc(CN2CCCC(CO)(Cc3ccc(F)cc3F)C2)ccc1OC (stereo not drawn) | 1.36%
Cc1ccccc1OCC(=O)Nc1ccc(S(=O)(=O)N2CCOCC2)cc1 | -7.1%
O=[N+]([O-])c1ccccc1N/N=C1\CCc2ccccc21 | 50.9% (active)
CC(NC(=O)c1cccc2ccccc12)c1ccc2c(c1)CCCC2 (stereo not drawn) | -3.09%
Cc1ccccc1NC(=O)CSc1nc2ccc(Nc3nc(N4CCOCC4)nc(N4CCOCC4)n3)cc2s1 | 23.8%
O=C(Nc1nnc(C2CC2)s1)c1ccccn1 | 109% (active)
O=C1/C(=C/c2cccs2)SC(=S)N1C1CCS(=O)(=O)C1 (stereo not drawn) | -16.1%
COc1ccc(C(=O)CCC(=O)Nc2cccnc2)c(OC)c1 | -20.3%
Cc1ccccc1C(=O)Nc1ccc(N2CCCCCC2)cc1 | 36.6%
S=C(c1ccc(-c2ccccc2)o1)N1CCCCC1 | 98.2% (active)
O=C(COC(=O)CNC(=O)c1ccccc1F)NCC(F)(F)F | 16.2%
COC(=O)c1ccc(-n2cnc3ccccc32)nc1 | 159% (active)
S=C(NCc1ccc(Cl)cc1)NC1CCCCC1 | -6.42%
O=c1oc2ccccc2cc1-c1csc(Nc2ccc(O)cc2)n1 | 111% (active)
Cc1csc(SCC(=O)Nc2sccc2C#N)n1 | 34%
O=C(Nc1cc(C(=O)Nc2ccc(S(=O)(=O)O)cc2)cc(C(=O)Nc2ccc(S(=O)(=O)O)cc2)c1)Nc1cc(C(=O)Nc2ccc(S(=O)(=O)O)cc2)cc(C(=O)Nc2ccc(S(=O)(=O)O)cc2)c1 | -5.01%
O=S(=O)(c1ccc(-c2ccno2)s1)N1CCCCC1 | -11.5%
O=C(Nc1ccc([N+](=O)[O-])cc1)OCCc1ccccn1 | 44%
COc1ccc2c(c1)cc1n2CCN=C1NN | 170% (active)
C=CCSc1nc2ccccc2[nH]1 | 14.5%

SMILES | inhibition
CC(=O)Nc1ccc(CC#N)cc1 | -1.48%
CC(=O)N1c2ccc(S(=O)(=O)N(C)CC(=O)N(C)Cc3ccccc3)cc2CC1C (stereo not drawn) | -1.97%
CC(Oc1ccc(F)cc1)C(=O)N1CCN(c2ncccn2)CC1 (stereo not drawn) | -12.5%
COc1ccccc1NC(=O)N1CCCC1C(=O)NCc1cccs1 (stereo not drawn) | -1.36%
CC1C/C(=N/NC(=O)c2cccs2)CC(C)(C)C1 (stereo not drawn) | 84.1% (active)
O=C(N/N=C/c1ccco1)c1csc2c1CCCC2 | 122% (active)
CN(Cc1cnccn1)C(=O)c1cc(COc2cccc(C(F)(F)F)c2)on1 | 60.3% (active)
Cc1cccc(NC(=O)Cn2cc(C(=O)c3ccco3)c3ccccc32)c1 | -14.6%
CN(c1ccccc1)c1ccc(/C=c2\s/c(=C(/C#N)C(=O)C(C)(C)C)n(Cc3ccco3)c2=O)cc1 | -15.7%
CC1CCN(C(=O)CCc2nnc3ccc(NCc4ccco4)nn23)CC1 | 12.6%
CC(OC(=O)c1ccc2noc(-c3ccccc3)c2c1)C(N)=O (stereo not drawn) | 1.23%
N#CC1=C(N)N(c2ccccc2)C2=C(C(=O)CCC2)C1c1ccccc1 (stereo not drawn) | 20.9%
O=C(Nc1ccc(N2CCOCC2)cc1)c1ccc(-c2ccccc2[N+](=O)[O-])o1 | 46.4% (active)
Cc1ccc(C)c(CN2CCC(CNC(=O)Nc3ccc(C)c(F)c3)CC2)c1 | 9.21%
CCc1ccc(CN(C)C(=O)C2CCC(=O)N(Cc3cccc(OC)c3)C2)nc1 (stereo not drawn) | 22.8%
CCOC(=O)C1=C(C)NC(=S)NC1c1cccs1 (stereo not drawn) | -11.1%
COc1cccc(C2Nc3cccc4cccc(c34)N2)c1 | -2.47%
O=C(CN1CCN(Cc2ccccc2)CC1)Nc1ccc(F)c(F)c1 | 14.5%
COc1ccc(Oc2c(Cl)cnn(-c3ccccc3)c2=O)cc1 | -10.6%
O=C(Cn1cnc([N+](=O)[O-])n1)NCCc1ccccc1 | 17.3% (active)
Cc1cc(C)c2nc(SCCC#N)nc(C)c2c1 | 27.9%
CC(C)NC(=O)C(=O)N/N=C/c1ccco1 | -4.96%
CCS(=O)(=O)C1=NSC2=NC(=O)/C(=C\c3cc(C)n(-c4cccc(OC)c4)c3C)C(=N)N21 | 21.9%
CCCC1=Nc2cc(C(=O)NCCN3CCCC3)ccc2Sc2ccccc21 | -5.59%
C=C(C)C(=O)Nc1cccc(C(C)=O)c1 | -10.8%

SMILES | inhibition
O=C(NCCc1ccccc1)C1CC1 | 8.81%
CCOC(=O)N1CCN(S(=O)(=O)N2CCCC(C(=O)NCCCN3CCC(C)CC3)C2)CC1 (stereo not drawn) | -4.12%
O=c1[nH]c(=S)n(C2CC2)c(O)c1/C=N/N1CCOCC1 | -6.68%
C=C(C)CNC(=S)Nc1ccc(S(=O)(=O)Nc2cnc3ccccc3n2)cc1 | 6.75%
COc1ccc(NS(=O)(=O)c2ccc(F)cc2F)cn1 | -5.14%
COc1ccc(NC(=O)CCC(=O)Nc2nnc(C3CCCCC3)s2)cc1 | -3.77%
CC1CCCCC1NC(=O)CSc1nnc(-c2ccncc2)n1CCCN(C)C (stereo not drawn) | -1.04%
O=C(Nc1ccccc1)/C(=C\c1ccco1)NC(=O)c1ccco1 | 14.3%
CCOC(=O)n1c(SCC(=O)N(CC)CC)nc2ccccc21 | -11%
Cc1ccc(N2CCN(c3ccc([N+](=O)[O-])cn3)CC2)c(C)c1 | -5.14%
Cc1cc(C)c2c(-c3ccc(F)cc3)c(C#N)c(=O)n(C)c2n1 | -4.95%
CC(=O)N1CCc2cc(S(=O)(=O)NC3CCCCC3)ccc21 | -2.55%
O=C(Nc1ccc(C(=O)NCc2ccccc2Cl)cc1)C1=CSCCO1 | 47.1% (active)
O=C(Nc1cccc(NC(=O)c2ccccc2[N+](=O)[O-])c1)c1ccccc1Cl | 30.9%
C=CCN(C(=O)Nc1ccc2oc(C)nc2c1)c1ccccc1 | 117% (active)
Cc1ccc2ccc3c(c2n1)NS(=O)(=O)c1ccccc1-3 | -4.77%
O=C(N/N=C\C1CC=CCC1)c1ccc(Br)o1 (stereo not drawn) | 67.4% (active)
CCOC(=O)C1CCCN(C(=O)c2cncc(Br)c2)C1 (stereo not drawn) | -10.3%
O=C(O)C1CCC(CNS(=O)(=O)c2ccc(Br)cc2)CC1 (stereo not drawn) | -6.36%
Cc1ccnc(NS(=O)(=O)c2ccc(NC(=O)c3oc4ccccc4c3C)cc2)n1 | -19.8%
CCOc1cc(/C=N/O)ccc1OCc1ccccc1F | 40.7% (active)
Cn1c(=O)c2c(nc(Br)n2CCSc2nc3ccccc3o2)n(C)c1=O | -12.2%
O=[N+]([O-])c1ccc(N/N=C/c2ccccc2)cc1 | 60.4% (active)
O=C(Nc1ccc(S(=O)(=O)N2CCCCCC2)cc1)c1c(F)cccc1F | 22.1%
Cc1cccn2c(=O)c3cc(C(=O)NC4CCCCC4)sc3nc12 | -2.1%

SMILES | inhibition
C=CCc1ccccc1OCC(O)CN1CCN(CCO)CC1 (stereo not drawn) | -5.91%
COC(=O)C1CCN(C(=O)c2ccc3oc(Cc4ccc(Cl)cc4)nc3c2)CC1 | -23.6%
CCN(CC(=O)Nc1ccc2c(c1)OCO2)S(=O)(=O)c1ccccc1 | 2.17%
COC(=O)/C(C#N)=C/c1occc1C | -2.66%
S=C(Nc1ccc(Br)cc1)NC1CCN(Cc2ccccc2)CC1 | -5.49%
Cc1ccc(CNC(=O)CCN2C(=O)[C@@H]3Cc4ccccc4CN3C2=O)cc1 | 8.09%
CC(=O)c1ccc(OCC(O)CN2CCN(S(=O)(=O)c3cccc(Br)c3)CC2)cc1 (stereo not drawn) | -10%
O=C(CSc1ccc(-c2ccco2)nn1)NCc1ccc2c(c1)OCO2 | 25%
COc1ccc(NS(=O)(=O)c2cc3c(cc2C)N(C(C)=O)CCO3)cc1 | 0.181%
COc1ccc(N(Cc2cc3ccc(C)cc3[nH]c2=O)S(=O)(=O)c2ccccc2)cc1 | -1.62%
CN(C(=O)CC1C(=O)NCCN1Cc1ccc(F)cc1Cl)C1CCCCC1 (stereo not drawn) | -14.2%
Nc1ccc2nn(-c3ccc(Cl)cc3)nc2c1 | 99% (active)
Cc1cc(-c2ccc(C)c(S(=O)(=O)NC(C)Cc3ccco3)c2)on1 (stereo not drawn) | -1.68%
Cn1c(SCc2c(F)cccc2Cl)nnc1-c1cnccn1 | 119% (active)
Cc1cc(C)nc(NS(=O)(=O)c2ccc(N3C(=O)C4CCCCC4C3=O)cc2)n1 (stereo not drawn) | -4.6%
CN1CCCC(OC(=O)COc2ccc(Br)cc2)C1 (stereo not drawn) | -12%
CCSc1nnc(SCC(=O)NNC(=O)c2ccccc2F)s1 | -24.4%
O=C(CNC(=O)c1ccc(-c2ccccc2)cc1)OCc1ccc(Cl)cc1 | -7.89%
COc1ccc(N(CC(=O)Nc2cc(OC)cc(OC)c2)S(=O)(=O)c2c(C)n[nH]c2C)cc1 | 5.74%
O=C(NCCCN1CCOCC1)c1cc(-c2ccc(Cl)cc2)on1 | 23.1%
CCN(CC)C(=O)CSc1ncnc2c1cnn2-c1ccccc1 | 66.2% (active)
O=C(Nc1ccc(F)cc1)c1ccc(S(=O)(=O)NCc2cccnc2)cc1 | 27.5%
COc1ccc(-c2cc(C(=O)N3CCN(Cc4ccc5c(c4)OCO5)CC3)on2)cc1OC | -5.83%
